Each structure is given as a SMILES string.

In ChEMBL document CHEMBL1961873, “Compounds: GSK PKIS; Assays: Nanosyn kinase panel” (2012) one finds inhibition data, which are given here for eight compounds.

Assay [1] has as its target T1, Inhibitor of nuclear factor kappa-B kinase subunit epsilon (Homo sapiens) (UniProt Q14164).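 Also: reported values are averaged percent inhibition figures against human IKKε.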
T1 sequence (whole entry): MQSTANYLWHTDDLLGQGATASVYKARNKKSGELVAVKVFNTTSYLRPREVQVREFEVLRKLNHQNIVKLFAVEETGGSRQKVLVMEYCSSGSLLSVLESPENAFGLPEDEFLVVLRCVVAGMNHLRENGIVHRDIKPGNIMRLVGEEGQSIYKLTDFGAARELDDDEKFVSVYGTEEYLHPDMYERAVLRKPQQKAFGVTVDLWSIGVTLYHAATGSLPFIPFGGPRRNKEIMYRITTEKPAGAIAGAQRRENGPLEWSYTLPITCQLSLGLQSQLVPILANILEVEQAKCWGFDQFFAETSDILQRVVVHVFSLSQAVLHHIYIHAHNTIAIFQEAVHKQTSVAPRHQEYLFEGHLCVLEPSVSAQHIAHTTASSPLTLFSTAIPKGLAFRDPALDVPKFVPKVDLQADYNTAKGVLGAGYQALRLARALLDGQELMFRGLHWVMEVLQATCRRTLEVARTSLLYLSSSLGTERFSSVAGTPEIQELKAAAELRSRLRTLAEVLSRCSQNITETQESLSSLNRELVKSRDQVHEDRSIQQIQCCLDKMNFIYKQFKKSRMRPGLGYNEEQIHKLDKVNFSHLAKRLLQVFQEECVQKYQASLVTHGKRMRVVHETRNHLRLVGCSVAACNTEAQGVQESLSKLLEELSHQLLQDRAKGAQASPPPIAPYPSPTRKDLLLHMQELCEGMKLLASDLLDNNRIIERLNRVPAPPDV
Conditions: at 1 µM.

The target in assay [2] is T2, Serine/threonine-protein kinase Nek1 (Homo sapiens) (UniProt Q96PY6).
T2 sequence (whole entry): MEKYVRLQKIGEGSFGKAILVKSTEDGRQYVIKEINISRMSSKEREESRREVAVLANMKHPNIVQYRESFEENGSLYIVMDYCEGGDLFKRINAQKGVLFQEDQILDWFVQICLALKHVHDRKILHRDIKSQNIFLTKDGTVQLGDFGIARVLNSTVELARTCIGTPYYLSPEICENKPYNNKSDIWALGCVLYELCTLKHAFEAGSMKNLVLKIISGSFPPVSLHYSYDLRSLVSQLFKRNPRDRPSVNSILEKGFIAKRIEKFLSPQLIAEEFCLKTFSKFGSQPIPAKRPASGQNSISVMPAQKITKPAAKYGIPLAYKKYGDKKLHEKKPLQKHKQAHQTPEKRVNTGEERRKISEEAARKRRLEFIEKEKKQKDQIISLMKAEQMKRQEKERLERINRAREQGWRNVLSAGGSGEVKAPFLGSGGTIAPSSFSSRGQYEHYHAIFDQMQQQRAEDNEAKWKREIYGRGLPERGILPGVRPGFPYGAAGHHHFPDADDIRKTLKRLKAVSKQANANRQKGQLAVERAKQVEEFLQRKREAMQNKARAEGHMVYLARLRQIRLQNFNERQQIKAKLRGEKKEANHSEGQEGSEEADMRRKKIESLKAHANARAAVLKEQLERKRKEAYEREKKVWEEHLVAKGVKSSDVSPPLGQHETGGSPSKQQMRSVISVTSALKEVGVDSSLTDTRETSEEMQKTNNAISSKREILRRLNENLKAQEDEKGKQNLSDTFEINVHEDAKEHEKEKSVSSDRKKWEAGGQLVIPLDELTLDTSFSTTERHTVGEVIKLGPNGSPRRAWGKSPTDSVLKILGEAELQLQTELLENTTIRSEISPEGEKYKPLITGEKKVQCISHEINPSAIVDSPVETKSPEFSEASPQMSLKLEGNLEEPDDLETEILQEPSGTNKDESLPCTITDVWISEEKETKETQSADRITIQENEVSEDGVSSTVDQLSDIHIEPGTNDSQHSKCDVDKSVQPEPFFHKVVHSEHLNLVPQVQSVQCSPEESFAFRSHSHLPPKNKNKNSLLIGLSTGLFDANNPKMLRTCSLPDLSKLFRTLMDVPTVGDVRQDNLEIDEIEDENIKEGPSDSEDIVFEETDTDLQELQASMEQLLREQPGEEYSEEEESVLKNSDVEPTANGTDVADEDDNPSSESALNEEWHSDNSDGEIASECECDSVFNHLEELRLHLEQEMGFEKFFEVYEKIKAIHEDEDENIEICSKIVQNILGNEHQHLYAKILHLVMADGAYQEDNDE
Conditions: at 0.1 µM.

The target of assay [3] is T2, Serine/threonine-protein kinase Nek1 (Homo sapiens). As to conditions: at 1 µM.
For assay [4], the target named is T3, Serine/threonine-protein kinase Nek2 (Homo sapiens) (UniProt P51955).
T3 sequence (whole entry): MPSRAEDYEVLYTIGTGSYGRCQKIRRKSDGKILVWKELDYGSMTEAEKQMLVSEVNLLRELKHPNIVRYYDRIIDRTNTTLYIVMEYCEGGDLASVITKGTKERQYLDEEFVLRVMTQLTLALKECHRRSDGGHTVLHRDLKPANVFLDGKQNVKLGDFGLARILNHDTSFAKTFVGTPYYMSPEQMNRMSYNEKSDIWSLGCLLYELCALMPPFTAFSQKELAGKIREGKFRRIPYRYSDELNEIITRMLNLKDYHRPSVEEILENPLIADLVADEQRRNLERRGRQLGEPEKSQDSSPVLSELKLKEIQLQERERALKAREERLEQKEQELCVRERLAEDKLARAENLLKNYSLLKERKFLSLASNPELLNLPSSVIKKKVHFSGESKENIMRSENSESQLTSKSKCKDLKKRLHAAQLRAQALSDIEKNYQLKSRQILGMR
Conditions: at 0.1 µM.

The target in assay [5] is T3, Serine/threonine-protein kinase Nek2 (Homo sapiens). As to conditions: at 1 µM.
For assay [6], the target named is Serine/threonine-protein kinase Nek6 (Homo sapiens) (UniProt Q9HC98). Conditions: at 0.1 µM.
Assay [7] has the same target. Conditions: at 1 µM.
In assay [8] the target is Serine/threonine-protein kinase Nek7 (Homo sapiens) (UniProt Q8TDX7). Conditions: at 0.1 µM.
The target is the same in assay [9]. As to conditions: at 1 µM.
In assay [10] the target is T4, Serine/threonine-protein kinase Nek9 (Homo sapiens) (UniProt Q8TD19).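 Also: reported value is the mean percent inhibition of NEK9.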
T4 sequence (whole entry): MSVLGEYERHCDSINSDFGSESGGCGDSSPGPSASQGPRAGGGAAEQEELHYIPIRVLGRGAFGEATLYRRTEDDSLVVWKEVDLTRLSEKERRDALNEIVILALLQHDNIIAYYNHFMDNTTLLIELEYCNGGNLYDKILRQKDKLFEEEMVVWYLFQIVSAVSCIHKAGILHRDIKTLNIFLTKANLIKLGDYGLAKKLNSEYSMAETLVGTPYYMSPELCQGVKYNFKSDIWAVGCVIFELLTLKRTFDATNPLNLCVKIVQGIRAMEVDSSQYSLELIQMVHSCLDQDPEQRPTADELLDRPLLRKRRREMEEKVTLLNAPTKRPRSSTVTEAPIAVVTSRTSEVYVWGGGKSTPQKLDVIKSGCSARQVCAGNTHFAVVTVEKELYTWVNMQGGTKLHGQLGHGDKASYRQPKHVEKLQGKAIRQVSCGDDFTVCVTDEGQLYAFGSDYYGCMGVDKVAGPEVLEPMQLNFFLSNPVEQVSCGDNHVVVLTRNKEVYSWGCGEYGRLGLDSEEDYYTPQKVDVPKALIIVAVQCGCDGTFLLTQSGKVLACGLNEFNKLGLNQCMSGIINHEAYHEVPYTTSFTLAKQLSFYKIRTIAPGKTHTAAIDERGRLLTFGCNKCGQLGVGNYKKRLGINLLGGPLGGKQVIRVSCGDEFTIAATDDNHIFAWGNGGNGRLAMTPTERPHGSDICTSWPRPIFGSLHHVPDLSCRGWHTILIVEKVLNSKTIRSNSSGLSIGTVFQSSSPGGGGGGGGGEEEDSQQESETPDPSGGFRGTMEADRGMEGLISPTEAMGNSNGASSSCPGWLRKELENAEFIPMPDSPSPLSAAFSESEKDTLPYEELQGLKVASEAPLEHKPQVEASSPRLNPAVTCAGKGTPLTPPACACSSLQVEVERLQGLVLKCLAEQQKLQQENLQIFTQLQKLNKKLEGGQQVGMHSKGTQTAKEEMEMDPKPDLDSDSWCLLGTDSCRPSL
As to conditions: at 0.1 µM.

Chain of Serine/threonine-protein kinase Nek6 (Homo sapiens) (Q9HC98 whole entry): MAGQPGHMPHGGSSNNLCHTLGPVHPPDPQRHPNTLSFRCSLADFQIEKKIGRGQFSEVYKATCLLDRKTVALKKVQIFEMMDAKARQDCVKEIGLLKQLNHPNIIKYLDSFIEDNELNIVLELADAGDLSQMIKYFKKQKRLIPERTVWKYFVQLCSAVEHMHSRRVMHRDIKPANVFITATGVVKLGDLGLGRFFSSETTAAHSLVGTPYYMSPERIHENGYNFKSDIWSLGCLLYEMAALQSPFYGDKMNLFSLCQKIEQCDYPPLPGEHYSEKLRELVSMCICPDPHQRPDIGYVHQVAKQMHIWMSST
Chain of Serine/threonine-protein kinase Nek7 (Homo sapiens) (Q8TDX7 whole entry, looked up): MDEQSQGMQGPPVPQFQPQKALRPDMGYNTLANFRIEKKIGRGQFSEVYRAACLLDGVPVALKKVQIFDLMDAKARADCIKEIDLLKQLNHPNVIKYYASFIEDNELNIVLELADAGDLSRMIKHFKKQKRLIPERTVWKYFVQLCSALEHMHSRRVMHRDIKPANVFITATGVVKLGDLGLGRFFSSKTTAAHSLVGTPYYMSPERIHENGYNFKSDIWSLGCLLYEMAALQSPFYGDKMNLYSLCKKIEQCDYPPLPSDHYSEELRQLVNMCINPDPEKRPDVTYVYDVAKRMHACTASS

For orientation: inhibition means the change of the read-out against control, counted positive when it falls. Take `COc1cccc(-c2c[nH]c3c(N/N=C/c4ccncc4)ncnc23)c1`: the inhibition came to 16.8% in [1]; 1.94% in assay [2]; 10.6% in assay [3]; 2.57% in [4]; 2.88% in assay [5]; 3.57% in [6]. Besides, the inhibition is -1.66% in [7], 2.88% in [8], 3.62% in assay [9] and 4.67% in [10].

For `CC(C)COC(=O)c1ccc2c(c1)/C(=C/Nc1ccc(S(N)(=O)=O)cc1)C(=O)N2`, the inhibition is 93.4% in [1]; -1.61% in assay [2]; 2.33% in [3]; -0.98% in [4]; 0.66% in assay [5]; -0.45% in assay [6]. Further, the inhibition is 9.49% in assay [7], 0.03% in [8], 0.46% in [9] and -3.08% in [10].

With `CCOc1ccc2c(-c3ccnc(Nc4cccc(C(F)(F)F)c4)n3)cnn2n1`, the inhibition was found to be 12.1% in [1]; 2.34% in [2]; 1.31% in [3]; 0.57% in [4]; 1.02% in [5]; 0.83% in assay [6]. Moreover, the inhibition turned out to be 2.66% in [7], 1.88% in assay [8], 0.03% in assay [9] and 7.49% in assay [10].

Turning to `CNC(=O)c1cc(-c2ccc(F)cc2)cc(-c2ccc(S(=O)(=O)N3CCCC3)cc2)c1N`, the inhibition turned out to be 3.73% in assay [1]; 1.09% in assay [2]; 2.25% in assay [3]; 4.19% in assay [4]; 2.55% in [5]; 3.41% in assay [6]. In addition, the inhibition in assay [7] was found to be 2.7%; in assay [8], 3.41%; in assay [9], 7.48%; in [10] it was 5.37%.

For `Cc1ccc2c(-c3ccnc(Nc4ccccc4)n3)c(-c3ccc(F)cc3)nn2n1`, the inhibition turned out to be 3.29% in assay [1]; 2.02% in [2]; 2.14% in assay [3]; 4.21% in assay [4]; 3% in assay [5]; 4.02% in [6]. The inhibition was -0.68% in assay [7], 2.06% in assay [8], 2.94% in assay [9] and -1.05% in assay [10].

On to `Nc1ncc(-c2cccc(S(N)(=O)=O)c2)c2scc(-c3ccc(F)c(Cl)c3)c12`, for which the inhibition came out at 6.28% in [1]; 1.83% in [2]; 3.98% in assay [3]; 4.7% in [4]; 4.74% in assay [5]; 2.28% in assay [6]. Besides, the inhibition was 3.81% in assay [7], 3.41% in assay [8], -0.15% in assay [9] and 5.04% in assay [10].

For `NC(=O)c1sc(-n2cnc3ccc(C(F)(F)F)cc32)cc1OCc1ccccc1Br`, the inhibition in assay [1] stood at 6.28%; in assay [2], 3%; in [3], 3.1%; in [4], 4.34%; in assay [5], 5.43%; in assay [6] it was 3.44%. The inhibition in assay [7] was 3.3%; in [8] it was 5.57%; in [9], 3.81%; in [10] it was 8.05%.

As for `COC(=O)Nc1nc2ccc(S(=O)(=O)c3ccc(NC(=O)Nc4cc(C(F)(F)F)ccc4F)cc3)cc2[nH]1`, the inhibition in assay [1] was 4.2%; in assay [2], 2.08%; in assay [3], 1.85%; in assay [4] it was 3.76%; in assay [5], 4.26%; in [6] it was 4.42%. Further, the inhibition was -3.58% in assay [7], 2.46% in [8], 2.19% in [9] and 2.21% in assay [10].
